From PubChem BioAssay (EPA / NIEHS)
Calls of active or inactive are those of the source. The calls were made as follows: active = hit-call score of the fitted dose curve at least 0.9, where 1 is the maximum; inactive = score below 0.9.

Read-out: CYP2E1 (gene 1571)
Test: LTEA_HepaRG_CYP2E1: Life Technologies and Expression Analysis (LTEA) Assay for CYP2E1 using HepaRG (AID 2283485)
Details: mRNA level, 48 h; actives raise or lower the signal
Method: LTEA_HepaRG is a cell based, multiplexed-readout assay that uses HepaRG, a human liver cell line, with measurements taken at 48 hours after chemical dosing on a 96-well plate.LTEA_HepaRG_CYP2E1 is one of 102 assay component(s) measured in the LTEA HepaRG cell culture assay. It is a marker of NR mediated metabolism.Data from the assay component LTEA_HepaRG_CYP2E1 was analyzed into 1 endpoint. This assay endpoint, LTEA_HepaRG_CYP2E1, was analyzed with bidirectional fitting relative to DMSO as the negative control and baseline of activity. Using a type of inducible reporter, measures of mRNA induction for gain or loss-of-signal activity can be used to understand regulation of transcription factor activity. To generalize the intended target to other relatable targets, this assay endpoint is annotated to the cyp intended target family, where the subfamily is xenobiotic metabolism.
A total of 1060 chemcials from the ToxCast library were tested in eight-point concentration-response experiments. Cell culture and cytotoxicity assays were conducted at Thermo Fisher Scientific's Custom Services facility (Madison, WI). A single lot of human HepaRG cells (Thermo Fisher Scientific, Frederick, MD) was used for the cell culture experiments. 96-well format collagen type I coated plates of human HepaRG cells were prepared using established methods. Briefly, cryopreserved HepaRG cells were thawed, plated at a density of approximately 100,000 cells/well in HepaRG Thaw, Plate, and General Purpose media (HPRG770, Thermo Fisher Scientific), and incubated for 48 hours. 0.5% DMSO was selected as vehicle control to balance the requisite need of DMSO in HepaRG cultures to maintain differentiation (for example, baseline metabolism, proportions of hepatocytes vs. cholangiocytes), while enabling further hepatic receptor pathway activation (for example, PXR and CAR) in response to chemical exposure. 48 hours after plating, the culture medium was replaced with HepaRG Serum-Free Incudtion Media. Cells were exposed to each test chemical in duplicate and maintained in CO2 incubators for another 48 hours. Chemical plates were thawed to room temperature and 200x concentrations of treatment groups were prepared. 8-point conentration-reponse curves were made with the highest exposure at 100 uM, followed by half-log dilutions, all in 0.5% DMSO. Each test plate contained variouse controls, induction positive controls (1mM phenobarbital), cytotoxicity positive controls ([…] aflatoxin B1), vehicle controls (0.5% DMSO), and total lysis controls (0.5% DMSO). Cell morphology images were taken using an Essen IncuCyte FLR automated microscope, with six 96-well plates imaged in about 24 minutes. Images were captured and exported and JPEG files. Spent culture media was transfered to black-well plates for the LDH assay, and remaining media was sorted at -80 C for later use. Cells were treated with RLT buffer and frozen until shipped for gene expression analysis. Total RNA was isolated from the cell suspension in 75 uL of Buffer RLT (Qiagen, Germantown, MD 20874) by Quintiles/Expression Analysis (Durham, NC) using a custom isolation procedure. Total RNA from each plate well was transferred to a preamplification plate. Fluidigm's 96.96 Dynamic ArrayTM (Fluidigm, Amsterdam, the Netherlands) technology was used for gene expression analyses by quantitative reverse transcription polymerase chain reaction (qRT-PCR, performed by Quintiles/Expression Analysis, Durham, NC)89. Standard TaqManTM Assays (Applied Biosystems/ThermoFisher Scientific, Foster City, CA) were used to assess the expression of 93 genes selected based on their selectivity and sensitivity to important hepatic receptors known to be modulated by environmental chemicals; importance in human hepatocyte functionality; and hepatotoxicity. […]

Compound	AC50	outcome
Cn1c(=O)cc(Oc2ccc(F)cc2F)c2cnc(NCC(C)(C)O)nc21	50 µM (active)	
CCCCCCCCCCCCCCCO		inactive
O=C1CCCCCN1		inactive
O=C(OC[C@H]1O[C@@H](OC(=O)c2cc(O)c(O)c(OC(=O)c3cc(O)c(O)c(O)c3)c2)[C@H](OC(=O)c2cc(O)c(O)c(OC(=O)c3cc(O)c(O)c(O)c3)c2)[C@@H](OC(=O)c2cc(O)c(O)c(OC(=O)c3cc(O)c(O)c(O)c3)c2)[C@@H]1OC(=O)c1cc(O)c(O)c(OC(=O)c2cc(O)c(O)c(O)c2)c1)c1cc(O)c(O)c(OC(=O)c2cc(O)c(O)c(O)c2)c1	5.26 µM (active)	
COC(=O)CC(=O)OC	33 µM (active)	
CC[C@H]1OC(=O)[C@H](C)[C@@H](O[C@H]2C[C@@](C)(OC)[C@@H](O)[C@H](C)O2)[C@H](C)[C@@H](O[C@@H]2O[C@H](C)C[C@H](N(C)C)[C@H]2O)[C@](C)(O)C[C@@H](C)C(=O)[C@H](C)[C@@H](O)[C@]1(C)O	16 µM (active)	
CCOc1cccc(-n2cc(C(=O)N3CCN(c4cc(C(=O)O)c5ccccc5c4)CC3)nc2-c2ccc(C)cc2)c1	14.7 µM (active)	
CCCC(=O)OCC		inactive
Cc1ccc(N)cc1O	30.8 µM (active)	
C=CCCCCCCCCC(=O)O		inactive
CN(C)c1ccc(N=NS(=O)(=O)O)cc1	22 µM (active)	
O=c1[nH]c2ccc(S(=O)CCN3CCC(Cc4ccc(F)cc4)CC3)cc2o1 (stereo not given)	50 µM (active)	
Oc1ccc2c(c1)-c1ccccc1C2		inactive
CCCCCCCCCCCCc1ccccc1		inactive
O=C(NS(=O)(=O)/C=C/c1ccccc1)c1ccc(F)cc1Cl	22.3 µM (active)	
COC(=O)c1c(Cl)c(Cl)c(C(=O)OC)c(Cl)c1Cl		inactive
COc1ccc(/C=C/S(=O)(=O)NC(=O)c2ccc(C)cc2Cl)cc1	69.6 µM (active)	
C=CC(=C)CCC=C(C)C		inactive
O=C1OC(=O)C2C3C=CC(C3)C12 (stereo not given)		inactive
CCCN(C1CCN(C(=O)C2CCNCC2)CC1)[C@@H]1CCc2ccc(OC)cc2C1	67.4 µM (active)	

Compound	AC50	outcome
CC(=O)c1ccc2c(c1)[C@H](NC(=O)c1ccc(F)cc1)[C@@H](O)C(C)(C)O2		inactive
Clc1nc(Cl)c(Cl)c(Cl)c1Cl		inactive
CCOCCO		inactive
CC(C)(O)c1coc(S(=O)(=O)NC(=O)Nc2c3c(cc4c2CCC4)CCC3)c1	36.8 µM (active)	
Cc1ccc(C)c(O)c1		inactive
CC(C)=CCCC(C)=CC=O		inactive
O=C(O)c1cccc(Oc2ccccc2)c1		inactive
CCN(C(=O)c1cc(C)cc(OC[C@H](C)Nc2ccncc2)c1)C(C)C	27.9 µM (active)	
CC[C@H]1CC[C@H](NCc2cc3c(cc2OC)[C@H]2C[C@H]2C(=O)N3C)[C@H](c2ccccc2)N1	50 µM (active)	
CC(C)c1cccc(C(C)C)c1N1C(=O)c2ccc(O)cc2C1=O	89.7 µM (active)	
CCOC(=O)CC(CC(=O)OCC)(OC(C)=O)C(=O)OCC		inactive
COc1cccc(-c2ccc(/C=C\CN3CCCCCC3)cc2Cl)c1	61.8 µM (active)	
CC(C)=CCCC(C)CCO (stereo not given)		inactive
CC/C(=C\C(=N/O)C(N)=O)C(C)[N+](=O)[O-] (stereo not given)		inactive
Nc1nc2ncc(CNc3ccc(C(=O)N[C@@H](CCC(=O)O)C(=O)O)cc3)nc2c(=O)[nH]1		inactive
CNS(=O)(=O)c1cc(C(=O)N2CCC(CCN3C4CCC3CC(n3c(C)nc5ccccc53)C4)(c3cccc(F)c3)CC2)c(Cl)cc1F (stereo not given)	17.7 µM (active)	
COC(=O)c1ccccc1O		inactive
Cc1ccc(S(=O)(=O)O)cc1C		inactive
CC[C@H](C)C(=O)O[C@H]1C[C@@H](C)C=C2C=C[C@H](C)[C@H](CC[C@@H]3C[C@@H](O)CC(=O)O3)[C@H]21	29.8 µM (active)	
COCCOc1cc2cc(C(=O)NC3CCN(C(C)C)CC3)n(CC(=O)Nc3ccc(Cl)cn3)c2cn1	52.6 µM (active)	
